An excerpt weighted towards active compounds, which were near 3.5% of everything screened.
TEAD-YAP inh = TEAD-YAP interaction inhibition; AID 1259422; 640,000 compounds, 1.4% hits; inhibition, % at 9.12 µM; HEK-TIYL cells, TEAD-Gal4/YAP UAS-luciferase luminescence; in the data active = inhibition above about 32%;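 note: 0% = median of test compound wells and 100% = reference inhibitor wells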
GPR151 ag = activates the human receptor GPR151. Q8TDV0. PathHunter beta-arrestin GPR151 cells, luminescence. activation, % at 11.2 µM. 650,000 compounds, 1% hits; in the data active = activation above about 4.9%;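 note: 0% = median of compound wells and 100% = cells with positive control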
FBW7 act = human FBW7 E3 ligase activation, primary screen | Q969H0 | AlphaScreen FBW7–phospho-cyclin E peptide binding, activator screen | normalized activity (activation), % at 26.1 µM | 650,000 compounds, 0.13% hits; in the data active = normalized activity above about 1.9%;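 note: purified mutant Fbw7 with reduced substrate affinity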
Target sequence (Q969H0 whole entry, looked up): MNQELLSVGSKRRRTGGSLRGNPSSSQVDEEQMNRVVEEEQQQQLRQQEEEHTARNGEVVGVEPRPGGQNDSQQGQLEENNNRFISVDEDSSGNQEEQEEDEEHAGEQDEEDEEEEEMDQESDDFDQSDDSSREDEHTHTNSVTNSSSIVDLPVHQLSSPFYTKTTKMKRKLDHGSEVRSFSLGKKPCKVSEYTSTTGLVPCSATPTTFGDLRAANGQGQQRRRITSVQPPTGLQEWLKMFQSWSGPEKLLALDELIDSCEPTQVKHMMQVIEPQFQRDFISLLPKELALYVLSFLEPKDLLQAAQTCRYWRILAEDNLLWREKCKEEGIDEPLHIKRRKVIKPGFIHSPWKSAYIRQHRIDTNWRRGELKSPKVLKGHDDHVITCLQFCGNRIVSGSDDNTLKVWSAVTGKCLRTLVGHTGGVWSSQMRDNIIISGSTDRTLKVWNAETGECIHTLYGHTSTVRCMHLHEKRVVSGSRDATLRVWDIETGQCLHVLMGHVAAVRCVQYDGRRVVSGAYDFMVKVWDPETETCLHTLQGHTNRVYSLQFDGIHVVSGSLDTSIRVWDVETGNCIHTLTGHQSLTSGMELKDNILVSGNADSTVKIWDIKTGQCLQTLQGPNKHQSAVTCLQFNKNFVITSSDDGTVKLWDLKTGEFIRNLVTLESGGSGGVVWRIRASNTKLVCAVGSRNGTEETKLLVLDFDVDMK
MITF inh = blocks human microphthalmia-associated transcription factor. AID 1259374. inhibition, % at 2.6 µM. 650,000 compounds, 0.91% hits. AlphaScreen MITF homodimerization, bead proximity signal; in the data active = inhibition above about 50%;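 note: 0% = vehicle wells with protein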
GPR151 conf act = confirmation of human GPR151 activators; shares compounds with GPR151 ag; GPR151 PathHunter beta-arrestin cells, luminescence, 90 min; % of EA-reagent control over plate median; activation, % at 11.2 µM; 6,700 tested, under 10 active;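 active = mean percent activation across replicates above the confirmation screen cutoff of 4.91%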
GPR119 ag = activates human GPR119 in a GPR151 counter-screen; shares compounds with GPR151 ag; GPR119 PathHunter beta-arrestin cells, luminescence, 90 min; 0 = compound-well median, 100 = enzyme-acceptor control; activation, % at 11.2 µM; 6,700 compounds, 0.3% hits; AID 1508611;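 active = mean percent activation in the counterscreen above 29.09%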;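 note: counterscreen on off-target GPR119 to flag nonselective hits from the GPR151 activator screen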
Numbers without * were called inactive; . = not tested or not shown; ! = not confirmed by another sample.

SMILES | TEAD-YAP inh | GPR151 ag | FBW7 act | MITF inh | GPR151 conf act | GPR119 ag
COc1ccc(CC2(CCC(=O)NCc3cnn(C)c3C)CCC(=O)N2)c(F)c1 (centres undefined) | -1.4 | 5.1* | 0.3 | -7.1 | 1.1 | 10.0
O=C(c1cccnc1)N1C2C=CC(C2)C1(C(F)(F)F)C(F)(F)F (centres undefined) | 5.2 | -2.1 | -0.1 | 33.0 | . | .
COc1ccc2c(c1)c(=O)oc1cc(OCC(=O)O)ccc12 | 1.9 | 0.5 | 0.0 | 3.8 | . | .
COc1ccc(CNC(=O)c2cc3c(=O)[nH]c4ccccc4c3n2C)c(OC)c1 | -4.9 | 6.4* | 0.5 | 12.0 | -1.1 | -10.6
CC(=O)Nc1nc2nc(C)cc(C)n2n1 | 6.3 | 0.2 | 0.2 | 14.0 | . | .
Clc1ccc(Nc2nc3nonc3nc2Nc2ccc(Br)cc2)cc1Cl | -2.1 | 1.0 | 0.0 | -16.8 | . | .
NS(=O)(=O)c1ccc(CCNC(=O)c2ccccc2Cl)cc1 | 2.4 | 0.8 | -0.2 | -5.8 | . | .
O=C(COc1ccc(Cl)cc1)NCc1cc(-c2cccs2)on1 | 10.7 | 5.2* | 0.3 | -1.2 | -1.3 | -14.1
CC(=O)c1cccc(NC(=O)CN(C)S(=O)(=O)c2ccc(F)cc2)c1 | -6.5 | 5.9* | 0.0 | 0.0 | -0.9 | -7.2
c1ccc(COc2ccc(OCCn3cncn3)cc2)cc1 | -16.8 | -1.3 | 0.2 | 1.8 | . | .
O=S(=O)(Nc1ccc2c(c1)OCO2)c1ccc(Oc2ccc(Br)cc2)cc1 | -21.7 | 2.1 | 0.1 | 7.0 | . | .
Cc1cnc(Nc2nccc3ccccc23)nc1Nc1ccc(N2CCOCC2)cc1 | 50.0* | 6.0* | -0.5 | 3.4 | 0.3 | -2.7
CN1CCN(C(=O)c2cc(S(=O)(=O)N3CCCCC3)c[nH]2)CC1 | -5.5 | 5.3* | 0.0 | 7.1 | 0.9 | -4.4
Cc1cccc(NC(=O)c2nc(S(C)(=O)=O)ncc2Cl)c1 | -19.4 | -1.0 | 0.2 | 7.1 | . | .
NC(=O)c1ccc(NC(=O)CN2CCc3ccccc3C2)cc1 | -6.2 | 0.0 | 0.1 | 3.3 | . | .
COc1ccc(C2C(=O)N(C3CCCC3)CC(=O)N2Cc2cccs2)cc1 (centres undefined) | 1.7 | 11.0* | 0.0 | -1.6 | 1.1 | 13.8
Cc1c(NC(=O)c2ccc(OCc3c(F)cccc3Cl)cc2)c(=O)n(-c2ccccc2)n1C | 4.8 | 8.3* | 0.0 | 4.4 | 1.5 | -1.7
COc1ccc(Cl)cc1/C=N/NC(=O)c1ccc(C)nc1 | -1.9 | 1.2 | -0.1 | -3.2 | . | .
Cc1nc2ccccc2c(=O)n1CC(=O)N1CCOCC1 | 6.4 | -1.5 | 0.7 | 10.4 | . | .
COCCN(CCOC)S(=O)(=O)c1ccc(C(=O)Nc2nc(-c3ccncc3)cs2)cc1 | -3.1 | 8.8* | -0.2 | -9.1 | 1.1 | 13.3
COc1ccc(NC(=O)c2nnn(Cc3ccccc3)c2N)cc1 | -23.5 | 8.1* | 0.1 | 8.9 | -0.3 | 5.8
CC(C)(C)C(=O)N1CCC(Cn2nc(-c3ccc(F)cc3)ccc2=O)CC1 | -7.7 | -0.6 | 1.1 | 8.0 | . | .
CCCCCC(=O)Nc1ccc(S(=O)(=O)Nc2nccc(C)n2)cc1 | 5.9 | 5.5* | 0.0 | 9.0 | -1.0 | -14.2
CC(C)OC(=O)/C(C#N)=C\c1cccs1 | -5.1 | 6.0* | 0.0 | -2.3 | -0.6 | -8.8
CC(=O)Nc1ccc(NC(=O)c2ccc(F)cc2)nc1 | -25.6 | -0.1 | 0.1 | 5.5 | . | .
SMILES | TEAD-YAP inh | GPR151 ag | FBW7 act | MITF inh | GPR151 conf act | GPR119 ag
CCN(C(=O)Cn1ncc2c1-c1cc(C)ccc1OC2)c1ccccc1F | -15.0 | 0.2 | -0.4 | -1.4 | . | .
CCN(CC)C(=O)Cn1c(=O)n(-c2ccccc2)c(=O)c2oc3ccccc3c21 | 8.1 | 1.2 | -0.1 | -4.3 | . | .
O=C(NCCc1ccccc1)C1CC(=O)N(c2ccc(Br)cc2)C1 (centres undefined) | 1.1 | 5.5* | 0.2 | 13.0 | 0.8 | -6.6
Cc1ccc(NC(=O)c2cnc(N3CCN(c4ccccn4)CC3)c3ccccc23)cc1F | 12.3 | 10.3* | 0.1 | 2.2 | -0.7 | -14.2
COc1cc(Nc2ncnc3c2nc(-c2cccc(N)c2)n3C(C)C)cc(OC)c1OC | -3.1 | 0.6 | 0.0 | 4.0 | . | .
CCNC(=S)N1CCN(Cc2ccc(F)cc2)CC1 | -1.9 | 6.6* | 0.4 | 12.8 | 0.0 | -9.6
CC1=C(C)SC(=C(C#N)c2nnc(N3CCOCC3)n2-c2ccccc2)S1 | 6.0 | 5.4* | -0.2 | -1.5 | -0.1 | -2.4
CN(C)C(=O)C12CC3CC(C1)CC(c1ccc([N+](=O)[O-])cc1)(C3)C2 | -4.3 | -1.3 | 0.1 | 0.2 | . | .
